Molecules are shown by their SMILES. About 1,500 (3.8%) of roughly 39,000 compounds were called active. Many of the other results were omitted from the sample, so actives are more common in it than they were.

The test relates to HSkMC (human skeletal muscle cells). Briefly: cytotoxicity call (relative viability < 0.9). Particulars: 10 µM.
`C[C@H](CO)N1C[C@H](C)[C@H](CN(C)C(=O)Nc2ccc(C(F)(F)F)cc2)OCCCC[C@H](C)Oc2ccc(NS(=O)(=O)c3cn(C)cn3)cc2C1=O`: the cytotoxicity call was “inactive”.

In the case of `CO[C@H](CN(C)S(=O)(=O)c1cccc(Cl)c1)[C@@H](C)CN([C@@H](C)CO)S(=O)(=O)c1cccc(Cl)c1`, the cytotoxicity call was “inactive”.

Consider `CO[C@@H]1CN(C)C(=O)c2ccc(NC(=O)Nc3ccccc3)cc2OC[C@@H](C)N(C(=O)CN(C)C)C[C@H]1C`, for which the cytotoxicity call was “inactive”.

As to `COc1ccc(C#Cc2cccc(-c3nc(C(=O)N[C@@H]4CCN(Cc5ccccc5)C4)cc4c3[C@H](CCO)N(S(=O)C(C)(C)C)C4)c2)cc1OC` (stereo partly drawn), the cytotoxicity call was “inactive”.

Turning to `COC(=O)[C@@H](NC(=O)Cn1cc(COc2ccccc2/C=C(C)/C=C/C(=O)NO)nn1)c1ccccc1`, the cytotoxicity call is “inactive”.

`C[C@H]1CN([C@@H](C)CO)C(=O)c2cccc(NC(=O)c3nc4ccccc4s3)c2O[C@H]1CN(C)S(C)(=O)=O`: the cytotoxicity call is “inactive”.

Take `CN[C@@H]1[C@@H](C)O[C@@H](O[C@H]2[C@H](C)O[C@@H](O[C@@H]3/C(C)=C/C[C@@H]4C[C@@H](C[C@]5(C=C[C@H](C)[C@@H](C(C)C)O5)O4)OC(=O)[C@@H]4C=C(C)[C@@H](O)[C@H]5OC/C(=C\C=C\[C@@H]3C)[C@]54O)C[C@@H]2OC)C[C@H]1OC`: the cytotoxicity call is “active”.

Consider `C[C@@H]1CN([C@H](C)CO)C(=O)c2cc(NC(=O)Nc3ccc(C(F)(F)F)cc3)ccc2O[C@@H](C)CCCCO[C@H]1CN(C)Cc1ccc(C(F)(F)F)cc1`, for which the cytotoxicity call is “active”.

`C[C@@H]1CN([C@H](C)CO)C(=O)Cc2cc(NS(C)(=O)=O)ccc2O[C@H]1CN(C)S(=O)(=O)c1cccs1`: the cytotoxicity call is “inactive”.

For `Cc1ccc(S(=O)(=O)Nc2ccc3c(c2)C(=O)N([C@H](C)CO)C[C@H](C)[C@@H](CN(C)C(=O)CCC(F)(F)F)OCCCC[C@@H](C)O3)cc1`, the cytotoxicity call was “inactive”.

In the case of `Cc1ccc(S(=O)(=O)Nc2ccc3c(c2)C(=O)N([C@H](C)CO)C[C@@H](C)[C@@H](CN(C)Cc2ccc(C(F)(F)F)cc2)OCCCC[C@@H](C)O3)cc1`, the cytotoxicity call is “inactive”.

For `COc1cccc(CNC(=O)c2cc3c(c(-c4cccc(-c5cccc(C#N)c5)c4)n2)[C@H](CCO)N([S@@](=O)C(C)(C)C)C3)c1`, the cytotoxicity call is “inactive”.

Turning to `O=C(C[C@@H]1C[C@H]2c3cc(NC(=O)Nc4ccc(C(F)(F)F)cc4)ccc3O[C@H]2[C@@H](CO)O1)NCc1cc(F)ccc1F`, the cytotoxicity call is “inactive”.

As to `CCC(=O)OC1(C(=O)CCl)C(C)CC2C3CCC4=CC(=O)C=CC4(C)C3(F)C(O)CC21C` (stereo not drawn), the cytotoxicity call is “inactive”.

For `COCC#Cc1cnc2c(c1)C(=O)N([C@@H](C)CO)C[C@@H](C)[C@@H](CN(C)S(=O)(=O)c1ccccc1)O2`, the cytotoxicity call is “inactive”.

Turning to `CC(C)NC(=O)N(C)C[C@H]1Oc2ccc(NC(=O)c3ccncc3)cc2CC(=O)N([C@H](C)CO)C[C@H]1C`, the cytotoxicity call is “inactive”.

As to `C[C@H]1CN([C@@H](C)CO)C(=O)c2cc(NC(=O)Nc3ccc(C(F)(F)F)cc3)ccc2O[C@@H]1CN(C)C(=O)Nc1ccccc1`, the cytotoxicity call was “inactive”.

For `COc1ccc(NC(=O)N2C[C@@H](O)COC[C@@H]3O[C@H](CC(=O)NC4Cc5ccccc5C4)CC[C@H]32)cc1`, the cytotoxicity call is “inactive”.

Consider `C[C@@H]1CN([C@@H](C)CO)C(=O)Cc2cc(NC(=O)CCCCCC(=O)Nc3ccccc3N)ccc2O[C@@H]1CN(C)Cc1ccc(Oc2ccccc2)cc1`, for which the cytotoxicity call is “inactive”.

As for `C[C@H]1CN([C@@H](C)CO)C(=O)c2c(c3ccccc3n2C)-c2ccccc2CO[C@@H]1CN(C)Cc1cccc(C(F)(F)F)c1`, the cytotoxicity call is “active”.

For `C[C@@H]1CN([C@@H](C)CO)C(=O)Cc2cc(NS(C)(=O)=O)ccc2O[C@@H]1CN(C)Cc1ccc(C(F)(F)F)cc1`, the cytotoxicity call was “inactive”.

Regarding `O[C@H]1[C@H](O)[C@@H](O)[C@H](O)[C@H](O)[C@H]1O`, the cytotoxicity call is “inactive”.

As for `Cc1ccc(S(=O)(=O)N2C[C@@H](O)COC[C@H]3O[C@H](CC(=O)NCc4cccc(C(F)(F)F)c4)CC[C@@H]32)cc1`, the cytotoxicity call was “inactive”.

Turning to `Cc1ccc(S(=O)(=O)Nc2ccc3c(c2)C(=O)N([C@@H](C)CO)C[C@@H](C)[C@H](CN(C)Cc2ccc(-c4ccccc4)cc2)O3)cc1`, the cytotoxicity call is “inactive”.

On to `C[C@H]1CN([C@@H](C)CO)C(=O)c2cccc(NC(=O)Nc3ccc4c(c3)OCO4)c2O[C@H]1CN(C)Cc1ccc(-c2ccccc2)cc1`, for which the cytotoxicity call was “inactive”.

Turning to `COc1ccc(S(=O)(=O)Nc2ccc3c(c2)C(=O)N([C@@H](C)CO)C[C@H](C)[C@@H](CN(C)Cc2ccc(Cl)c(Cl)c2)OCCCC[C@H](C)O3)cc1`, the cytotoxicity call is “inactive”.

On to `C[C@H]1CN([C@@H](C)CO)C(=O)c2cccc(NS(=O)(=O)c3cccs3)c2O[C@H]1CN(C)S(=O)(=O)c1ccc(F)cc1`, for which the cytotoxicity call was “inactive”.

For the compound `COc1ccccc1C#Cc1ccc2c(c1)O[C@@H](CN(C)Cc1cccnc1)[C@H](C)CN([C@H](C)CO)S2(=O)=O`, the cytotoxicity call is “active”.

Consider `C[C@@H]1CN([C@H](C)CO)C(=O)c2cc(C3=CCCC3)cnc2O[C@@H]1CN(C)C(=O)c1ccc2c(c1)OCO2`, for which the cytotoxicity call was “inactive”.

For `C[C@@H]1CN([C@H](C)CO)C(=O)c2cc(NC(=O)Nc3ccc4c(c3)OCO4)ccc2O[C@@H]1CN(C)Cc1ccc(Oc2ccccc2)cc1`, the cytotoxicity call was “active”.

As for `COc1ccc2c3c(n(c2c1)C)[C@@H](CO)N(CC1CC1)C[C@]13CCN(CC1)S(=O)(=O)c1cn(cn1)C`, the cytotoxicity call was “inactive”.

Regarding `C[C@@H]1CCCCO[C@@H](CN(C)Cc2ccccc2)[C@@H](C)CN([C@@H](C)CO)C(=O)c2cc(NC(=O)Nc3ccc(C(F)(F)F)cc3)ccc2O1`, the cytotoxicity call is “active”.

Take `CN(C)CCc1cc(Br)c(OCCCNC(=O)/C=C/c2cc(Br)c(OCCN3CCCCC3)c(Br)c2)c(Br)c1`: the cytotoxicity call is “inactive”.

With `CCOC(=O)N1CCN(C(=O)C2CCN(S(=O)(=O)N(CC)CC)CC2)CC1`, the cytotoxicity call was “inactive”.

In the case of `C[C@@H]1CN([C@H](C)CO)C(=O)c2cc(NC(=O)Nc3ccccc3)ccc2O[C@@H](C)CCCCO[C@@H]1CN(C)Cc1ccc(C(F)(F)F)cc1`, the cytotoxicity call was “inactive”.

As to `C[C@@H]1CN([C@@H](C)CO)C(=O)c2cc(NC(=O)Nc3ccc(F)cc3)ccc2O[C@@H](C)CCCCO[C@H]1CN(C)C(=O)Cc1ccccc1`, the cytotoxicity call was “inactive”.

As to `Cc1cc(C)n2nc(N)nc2n1`, the cytotoxicity call was “inactive”.

For the compound `CCCC#Cc1cnc2c(c1)C(=O)N([C@@H](C)CO)C[C@H](C)[C@H](CN(C)C(=O)c1ccc3c(c1)OCO3)O2`, the cytotoxicity call was “inactive”.

For the compound `CNC(=O)c1ccc(Nc2ncc(C(F)(F)F)c(NCc3nccnc3N(C)S(C)(=O)=O)n2)cc1`, the cytotoxicity call is “active”.

In the case of `C[C@H](CO)N1C[C@H](C)[C@@H](CN(C)Cc2ccc(C(=O)Nc3ccccc3N)cc2)Oc2ccc(NC(=O)Nc3ccc(C(F)(F)F)cc3)cc2C1=O`, the cytotoxicity call is “inactive”.

Regarding `C[C@H]1CN([C@@H](C)CO)C(=O)Cc2cc(NC(=O)Nc3ccc4c(c3)OCO4)ccc2O[C@@H]1CN(C)Cc1ccc(C(F)(F)F)cc1`, the cytotoxicity call is “inactive”.

On to `COc1ccccc1C#Cc1ccc2c(c1)O[C@H](CN(C)Cc1ccncc1)[C@@H](C)CN([C@H](C)CO)S2(=O)=O`, for which the cytotoxicity call was “inactive”.

On to `COCCCNC(=O)[C@@]1(Cc2ccccc2I)c2ccccc2C(=O)N(C2CCCCC2)[C@H]1c1ccc(CO)cc1`, for which the cytotoxicity call was “inactive”.

In the case of `CC1(C)OC2CC3C4CCC5=CC(=O)CCC5(C)C4(F)C(O)CC3(C)C2(C(=O)CCl)O1` (stereo not drawn), the cytotoxicity call is “inactive”.

`C[C@@H]1CCCCO[C@@H](CN(C)CC2CCCCC2)[C@H](C)CN([C@H](C)CO)C(=O)c2cc(NC(=O)Nc3cccc4ccccc34)ccc2O1`: the cytotoxicity call is “active”.

For `C[C@H](CO)N1C[C@H](C)[C@@H](CN(C)CC2CCCCC2)Oc2c(NC(=O)c3ccc(-c4nccs4)cc3)cccc2C1=O`, the cytotoxicity call is “inactive”.

Turning to `C[C@@H]1CN([C@@H](C)CO)C(=O)Cc2cc(NC(=O)Nc3ccc(C(F)(F)F)cc3)ccc2O[C@@H]1CN(C)CC1CCCCC1`, the cytotoxicity call was “inactive”.

`COc1ccc(NC(=O)N(C)C[C@H]2Oc3c(NC(=O)c4cnccn4)cccc3C(=O)N([C@@H](C)CO)C[C@H]2C)cc1`: the cytotoxicity call was “inactive”.

`O=C(C[C@H]1C[C@H]2c3cc(NS(=O)(=O)c4ccc(F)cc4)ccc3O[C@H]2[C@@H](CO)O1)NCc1ccccc1F`: the cytotoxicity call was “inactive”.

Take `C[C@H]1CN([C@@H](C)CO)C(=O)c2cccc(NS(=O)(=O)c3ccc(F)cc3)c2O[C@@H]1CN(C)C(=O)Nc1ccc(C(F)(F)F)cc1`: the cytotoxicity call is “inactive”.

On to `C[C@@H]1CN([C@@H](C)CO)C(=O)Cc2cc(NS(=O)(=O)c3ccccc3)ccc2O[C@@H]1CN(C)Cc1ccc(-c2ccccc2)cc1`, for which the cytotoxicity call is “active”.

`COC(=O)C1(C)CCCC2(C)c3ccc(O)c(C(C)C)c3CCC12` (stereo not drawn): the cytotoxicity call was “active”.

Regarding `CCCCCN1CC=C[C@]23O[C@@H]4/C=C/CCC(=O)N(C)[C@H](C)[C@@H](c5ccccc5)OC(=O)[C@@H]4[C@H]2C(=O)N(c2ccccc2Cl)[C@@H]3C1=O`, the cytotoxicity call is “inactive”.

For the compound `C/C=C/COc1nc2c(c(=O)n(C)c(=O)n2C)n1C`, the cytotoxicity call is “inactive”.

With `C[C@@H]1CN([C@H](C)CO)C(=O)c2cccc(NC(=O)Nc3ccc(C(F)(F)F)cc3)c2O[C@@H]1CN(C)C(=O)Nc1ccccc1`, the cytotoxicity call is “active”.

In the case of `Cc1noc(C)c1S(=O)(=O)N(C)C[C@H]1Oc2c(NC(=O)NC3CCCCC3)cccc2C(=O)N([C@H](C)CO)C[C@@H]1C`, the cytotoxicity call was “inactive”.

`COc1ccc(CN(C)C[C@H]2Oc3c(NS(=O)(=O)c4cn(C)cn4)cccc3C(=O)N([C@H](C)CO)C[C@H]2C)cc1`: the cytotoxicity call is “inactive”.

Take `CCN1C(=O)CS/C1=N\N1CCOCC1`: the cytotoxicity call was “inactive”.

As for `COc1ccc2c3c([nH]c2c1)[C@H](CO)N(CC1CCCCC1)C[C@]13CN(C1)C(=O)Nc1cccc(c1)F`, the cytotoxicity call was “inactive”.

Regarding `COc1ccc(S(=O)(=O)Nc2ccc3c(c2)C(=O)N([C@@H](C)CO)C[C@H](C)[C@@H](CN(C)Cc2ccc(C(F)(F)F)cc2)OCCCC[C@H](C)O3)cc1`, the cytotoxicity call was “inactive”.

For the compound `C[C@H](CO)N1C[C@H](C)[C@@H](CN(C)Cc2ccc(-c3ccccc3)cc2)Oc2ccc(NS(=O)(=O)c3ccccc3)cc2CC1=O`, the cytotoxicity call is “inactive”.

Turning to `Cc1ccc(S(=O)(=O)N(C)C[C@H]2Oc3ccc(NS(=O)(=O)c4ccc(F)cc4)cc3C(=O)N([C@H](C)CO)C[C@H]2C)cc1`, the cytotoxicity call was “inactive”.

As to `Cc1ccc(S(=O)(=O)Nc2cccc3c2O[C@@H](CN(C)C(=O)Nc2cccc4ccccc24)[C@H](C)CN([C@@H](C)CO)C3=O)cc1`, the cytotoxicity call is “inactive”.

With `C[C@H](CO)N1C[C@H](C)[C@H](CN(C)S(=O)(=O)c2ccc(Cl)cc2)Oc2ccc(NC(=O)CCCN(C)C)cc2CC1=O`, the cytotoxicity call was “inactive”.

`CN(C)c1nc(SCCO)nc(N(C)C)n1`: the cytotoxicity call is “inactive”.

For the compound `CCc1nc2ccc(C(=O)N3CCN(S(=O)(=O)CC)CC3)cn2c1N(C)C(=O)c1cccc(OC)c1`, the cytotoxicity call is “inactive”.

As to `CC(C)CCCC(C)C1CCC2C3CC(=O)C4CC(O)CCC4(C)C3CCC12C` (stereo not drawn) [5alpha-CHOLESTAN-3beta-OL-6-ONE ], the cytotoxicity call is “inactive”.

`C[C@H]1CN([C@@H](C)CO)C(=O)Cc2cc(NC(=O)Cc3ccccc3)ccc2O[C@H]1CN(C)Cc1ccc(C(F)(F)F)cc1`: the cytotoxicity call was “inactive”.

Source of the values: the antibiotic and cytotoxicity screens of Wong et al. (2023).
